The source of these data is PubChem BioAssay AID1259417 (TB Discovery Research, Infectious Disease Research Institute, 2018).

Out of some 1,100 compounds screened, about 760 (69%) were called active. The rule behind the calls is not given here. So high a share suggests a set chosen from earlier hits. Some of the results follow.

The test can be described thus: M. tuberculosis growth inhibition, HTS (AID 1259417).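 Note: bacteria grown with compound for 5 days at 37 °C.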 The following applies: stronger effect = higher value, concentration not given here.
Where [1] appears, read: M. tuberculosis DsRed fluorescence growth inhibition.
[2] abbreviates: M. tuberculosis growth inhibition.

The term inhibition denotes the change of the read-out against control, counted positive when it falls. As for `Cc1cc(C)cc(Nc2cc(C)nc3c(-c4ccccc4)cnn23)c1`, the inhibition by setting is: under setting [1], 5.66% (inactive); under setting [2], 21.5%.

In the case of `Clc1cc(Br)ccc1OCCCCn1ccnc1`, the inhibition reads like this: under setting [1], 99.4% (active); under setting [2], 99.4%.

On to `O=C(c1ccco1)N(CCCn1ccnc1)c1nc2ccc(Br)cc2s1`, for which the inhibition by setting is: under setting [1], 98.9% (active); under setting [2], 98.4%.

Consider `CC(C(=O)OCc1ccccc1)n1cnc2scc(-c3ccc(Br)cc3)c2c1=O` (stereo not given), for which the inhibition under setting [1] was -4.93% (inactive) and the inhibition under setting [2] is -4.92%.

Take `CC12CCC(C(=O)Oc3cccc4cccnc34)(CC1=O)C2(C)C` (stereo not given): the inhibition runs as follows: under setting [1], 101% (active); under setting [2], 100%.

In the case of `O=C(Nc1ccc(F)c(Cl)c1)C12CC3CCC(CC(C3)C1)C2`, the inhibition under setting [1] is 100% (active) and the inhibition under setting [2] worked out at 97.2%.

`Oc1cccc(Nc2nc(NCc3ccccc3)c3ccccc3n2)c1`: the inhibition is -1.72% (inactive) under setting [1] and -16.1% under setting [2].

As to `COc1ccc(CC2SC(=NN=Cc3ccccc3O)NC2=O)cc1` (stereo not given), the inhibition is, setting by setting: under setting [1], 98.1% (active); under setting [2], 97.1%.

Turning to `CC1CCN(CCNC(=S)Nc2ccc(F)cc2)CC1`, the inhibition is, setting by setting: under setting [1], 0.916% (inactive); under setting [2], -24%.

For the molecule `CN(c1ccccc1)c1nc(N2CCCC2)nc(-n2ccnc2)n1`, the inhibition was 57.3% (active) under setting [1] and 34.7% under setting [2].

For `COC(=O)C(CC(C)C)NC(=O)/C=C/c1ccc(Cl)cc1` (stereo not given), the inhibition is, setting by setting: under setting [1], 53.1% (active); under setting [2], 45.8%.

In the case of `Cc1nc2ccc(C(=O)OCc3cccc(F)c3)cc2nc1C`, the inhibition was 19.1% (active) under setting [1] and 60.3% under setting [2].

In the case of `O=C1C(Cl)=C(Nc2ccccc2O)C(=O)N1c1ccccc1`, the inhibition was 96% (active) under setting [1] and 94.9% under setting [2].

As to `CCOC(=O)c1cc(CC)sc1NC(=O)c1cc2ccccc2oc1=O`, the inhibition runs as follows: under setting [1], 23.7% (active); under setting [2], 60.6%.

As for `O=S1(=O)C=CC2ON=C(c3ccc(Cl)cc3)C21` (stereo not given), the inhibition runs as follows: under setting [1], 100% (active); under setting [2], 98.3%.

In the case of `Cc1ccc2c(c1)c(-c1ccccc1)c(-c1ccccc1)n2CC(O)CN1CCN(CCO)CC1` (stereo not given), the inhibition was 23.8% (inactive) under setting [1] and 13.1% under setting [2].

Consider `COc1ccc(C(=O)Nc2cc(OC)c(NC(=O)c3ccco3)cc2OC)cc1`, for which the inhibition by setting is: under setting [1], 0.929% (inactive); under setting [2], -7.24%.

As to `Cn1c(Sc2cnn(-c3ccccc3)c(=O)c2Br)nnc1-c1ccccc1`, the inhibition is, setting by setting: under setting [1], 49.6% (active); under setting [2], 70.7%.

For the molecule `Cc1c(Cl)ccc2sc(N(CCCn3ccnc3)C(=O)c3ccco3)nc12`, the inhibition runs as follows: under setting [1], 98.6% (active); under setting [2], 99.5%.

As for `C=CCc1cc(Cl)ccc1OCCCCn1ccnc1`, the inhibition under setting [1] was 100% (active) and the inhibition under setting [2] worked out at 100%.

As to `CCCCc1ccc(NC(=O)c2cc3cc(Br)cc(OC)c3oc2=O)cc1`, the inhibition reads like this: under setting [1], 4.42% (active); under setting [2], 82.8%.

As for `CCOC(=O)c1ccc(NC(=O)C=Cc2ccc([N+](=O)[O-])s2)cc1`, the inhibition is 52.9% (active) under setting [1] and 80.2% under setting [2].

Turning to `Cc1ccc(-c2nnc(NC(=O)c3nc4ccccc4s3)o2)c(C)c1`, the inhibition under setting [1] was 21.8% (active) and the inhibition under setting [2] is 89.7%.

On to `COC(=O)c1c(-c2ccccc2)csc1NC(=O)c1cc(OC)cc(OC)c1`, for which the inhibition is 4.19% (inactive) under setting [1] and -6.55% under setting [2].

Take `Cc1ccc2nc(NCc3ccccc3)[nH]c2c1`: the inhibition under setting [1] is 43% (active) and the inhibition under setting [2] came out at 23.1%.

Regarding `Cc1ccc2nc(NNC(=O)c3cc4ccccc4oc3=O)sc2c1`, the inhibition is, setting by setting: under setting [1], -1.04% (inactive); under setting [2], 10.6%.

Turning to `COC(=O)CSc1nc2c(c(-c3ccc(C)o3)c1C#N)CCCC2`, the inhibition reads like this: under setting [1], 4.49% (inactive); under setting [2], -17%.

Take `O=C(Nc1nnc(-c2ccc3c(c2)CCCC3)o1)c1ccccc1F`: the inhibition under setting [1] is 49% (active) and the inhibition under setting [2] was found to be 79.6%.

For `COc1ccccc1NC(=O)CSc1nc2cc3ccccc3cc2[nH]1`, the inhibition reads like this: under setting [1], -0.285% (inactive); under setting [2], -21.7%.

Turning to `OCCOCCNc1nc(Nc2cccc(F)c2)nc2c1cnn2-c1ccccc1`, the inhibition was -4.23% (inactive) under setting [1] and 4.68% under setting [2].

In the case of `CCSc1ccc(C(=O)Nc2nnc(-c3ccco3)o2)cc1`, the inhibition is 83.8% (active) under setting [1] and 91.8% under setting [2].

On to `O=C(Nc1nnc(-c2cc(Cl)ccc2Cl)o1)c1cccs1`, for which the inhibition by setting is: under setting [1], 83.8% (active); under setting [2], 82.4%.

In the case of `N#Cc1ccc(-c2ccc(OCC(N)=O)cc2)cc1`, the inhibition was 17.9% (active) under setting [1] and 86.6% under setting [2].

As for `CCOC(=O)CSc1cc(C)nc2ccc(C)cc12`, the inhibition was 96.8% (active) under setting [1] and 99.3% under setting [2].

With `C=CCOC(=O)COc1ccc2c(-c3cc4ccccc4oc3=O)cc(=O)oc2c1`, the inhibition was 37.7% (active) under setting [1] and 60.7% under setting [2].

Turning to `COc1cc(NC(=O)C(Cl)Cl)c(OC)cc1Cl`, the inhibition reads like this: under setting [1], 7.63% (inactive); under setting [2], 4.68%.

For the molecule `CCCCOc1cccc(C(=O)Nc2nnc(-c3ccc(C)cc3C)o2)c1`, the inhibition is, setting by setting: under setting [1], 92.2% (active); under setting [2], 77.5%.

On to `O=C(CNCCN1CCOCC1)Nc1sc2c(c1C(=O)Nc1ccccc1)CCC2`, for which the inhibition runs as follows: under setting [1], 100% (active); under setting [2], 100%.

In the case of `CCOC(=O)CNC(=O)CSc1nc(-c2ccccc2)ns1`, the inhibition was 85.8% (active) under setting [1] and 65.5% under setting [2].

Regarding `Clc1ccc(OCCCn2ccnc2)cc1Cl`, the inhibition was 98.6% (active) under setting [1] and 99.3% under setting [2].

In the case of `Cc1cc(OCCn2ccnc2)ccc1Cl`, the inhibition runs as follows: under setting [1], 89.5% (active); under setting [2], 90.8%.

As for `C/C=C/c1ccc(OCC(=O)OCc2csc(Nc3ccc(C)cc3)n2)c(OC)c1`, the inhibition was 0.924% (active) under setting [1] and 37.2% under setting [2].

With `O=c1c2cccc3c2c(nn1CCN1CCCCC1)-c1ccccc1-3`, the inhibition by setting is: under setting [1], -22.6% (active); under setting [2], 56.2%.

Turning to `Cc1ccc(C)c(-c2nnc(NC(=O)C3COc4ccccc4O3)o2)c1` (stereo not given), the inhibition reads like this: under setting [1], 66.1% (active); under setting [2], 90%.

Take `CCOC(=O)c1c(NC(=O)c2c(F)c(F)c(F)c(F)c2F)sc(C(=O)OC)c1C`: the inhibition was 99.4% (active) under setting [1] and 97.6% under setting [2].
